The list is not random: actives were taken first. Their share in the collection is about 3.2%.
mTORC1 inh: inhibitors of mTORC1 signaling in Tsc2-/- p53-/- MEF cells; Tsc2-/- p53-/- MEF, phospho-rpS6 immunofluorescence/PI, 24 h; Potency, µM (top dose mostly 38.3 µM), for inactives: at the top dose activity change, negative = inhibition, usual class: inhibitors; hit rate 0.78% among 44,000; AID 493208;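 also: plate controls were DMSO for no effect and rapamycin for full effect; nearly all actives have a fitted effect of over 50% in size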
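Compounds act on Tsc2-/-, p53-/- fibroblasts carrying an empty vector for 24 h before fixation and dual staining for phospho-S6 and DNA (propidium iodide). Values are percentages of cells above a rapamycin-defined pS6/PI threshold.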
S16 viability: toxic to S16 Pmp22-F2sN Schwann cells | S16 Pmp22-F2sN Schwann cells viability, CellTiter-Glo, 24 h | Potency, µM (highest dose often 57.5 µM), without a hit: at the highest dose activity change, negative = cytotoxicity, usual class: cytotoxic | hit rate 0.48% among 43,000 | AID 1508642; also: nearly all actives have a fitted effect of over 65% in size
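Used to flag compounds lowering reporter output through toxicity, this quantitative HTS measures ATP-based CellTiter-Glo luminescence in S16 Pmp22-F2sN Schwann cells after 24 h compound exposure at 37C.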
p53null 32C kill: p53 null cell cytotoxicity, permissive temperature | Potency, µM (top dose mostly 46.1 µM), for inactives: top-dose activity change, negative = cytotoxicity, most hits filed as cytotoxic | hit rate 0.62% among 55,000 | AID 903 | H1299-neo p53 null cells, ATP luminescence, 24 h, 32C;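 also: 0% = DMSO only and -100% = full killing by 100 µM tamoxifen; nearly all actives have a fitted effect of over 55% in size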
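Cytotoxicity: H1299-neo (no p53), 32C, 24 h treatment. Concentrations up to 46 uM. Readout cellular ATP, luminescence. Normalization to DMSO basal and tamoxifen 100 uM maximal kill.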
p53null 39C kill: selectivity test: cytotoxicity in p53 null cells, nonpermissive temperature; Potency, µM (highest dose often 46.1 µM), inactives show at the highest dose activity, negative = cell killing, hits mostly cytotoxic; H1299 p53-null (neo) cells, 39C, ATPlite viability, 24 h; AID 904; hit rate 0.97% among 55,000;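 also: 0% = DMSO only and -100% = full killing by 100 µM tamoxifen; nearly all actives have a fitted effect of over 50% in size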
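Following overnight plating at 37C (600 cells/well), H1299-neo or H1299-p53A138V cells are dosed up to 46 uM. Incubation lasts 24 hr at 39C before ATP detection.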
PMP22 txn prim: modulates PMP22 transcription in S16 Schwann cells | S16 Pmp22-F2sN Schwann cells (luciferase reporters placed in the Pmp22 gene), FLuc/NLuc coincidence luminescence, 24 h | Potency, µM (series often up to 57.5 µM), for inactives: at the top dose activity change, negative = inhibition, most hits filed as inhibitors | hit rate 2% among 43,000 | AID 1508649; active = clear falling dose curves in both reporters; inconclusive = both reporters move, but less clearly or upward; inactive = either reporter flat; the % is the NLuc reporter signal
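S16(c9) Schwann cells with FLuc/NLuc coincidence reporter in the Pmp22 3' UTR; compounds pin-transferred, 24 h at 37C. Dual-luciferase read: FLuc first, then NLuc after Stop&Glo, each 10 min at room temperature.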
Numbers without * were called inactive; ? = inconclusive; . = no result given. Unless noted, calls follow the shape of the dose curve; as a rule, active = well fitted curve in the direction sought with a large enough effect; inconclusive = small, poorly fitted or top-dose-only effect, or another doubt; inactive = no such curve, though single readings can be large; an effect the other way counts as inactive or inconclusive. Unless noted, % is scaled to controls: 0 for no effect and ±100 for the full control effect; potency is read from the fitted curve at half-maximal effect.

SMILES	mTORC1 inh	S16 viability	p53null 32C kill	p53null 39C kill	PMP22 txn prim
CCOc1ccc(CNC(=O)c2ccccc2NC(=O)c2nsc3ccccc23)cc1	?	-6.8%	-29.4%	12.6µM*	?
CCCN1CCN(c2ncnc3sc(C(=O)Nc4ccc(C(C)C)cc4)c(C)c23)CC1	?	?	2.2%	5.9%	?
Cn1c(=O)oc2cc(S(=O)(=O)N3CCC(C(=O)N4CCN(c5ccc(Cl)cc5)CC4)CC3)ccc21	-3.5%	?	3.2%	9.5%	13.4µM*
COc1ccc(S(=O)(=O)NCCc2sc(-c3cccc(C)c3)nc2C)cc1	-7.6%	2.0%	5.1%	6.3%	?
O=C(c1ccc2c(c1)N(Cc1cccc(Cl)c1)C(=O)c1ccccc1S2)N1CCOCC1	-7.2%	-3.4%	13.7%	-2.7%	-0.5%
Cc1cc(S(=O)(=O)C(CNC(=O)COc2ccccc2)c2cccs2)ccc1F (configuration not stated)	0.0%	4.9%	-8.8%	-0.8%	-1.0%
Cc1ccc(NC(=O)Cn2cc3c(n2)CCCC3)cc1Cl	1.1%	-3.2%	2.2%	-10.8%	?
Cc1ccc(NC(=O)Cn2c(=O)n(Cc3ccco3)c(=O)c3ccc(C(=O)NC4CCCC4)cc32)c(C)c1	-2.5%	5.3%	-3.1%	-18.2%	?
Cc1ccc(-n2ncc(C(=O)NCCN3CCC(Cc4ccccc4)CC3)c2C2CCN(C(=O)OC(C)(C)C)CC2)cc1	?	?	?	20µM*	?
CS(=O)(=O)N(CC(=O)NCCc1ccccc1)c1cc(C(F)(F)F)ccc1Cl	6.56µM*	-2.0%	-5.1%	11.5%	16.1%
CC1CCN(S(=O)(=O)c2ccc3c(c2)N(CC(=O)N2CCN(c4ccccc4)CC2)C(=O)CO3)CC1	-9.5%	2.5%	7.5%	-14.0%	-31.3%
Cc1nn(CC(=O)NCc2ccccc2Br)c(=O)c2cc3occc3n12	0.3%	4.6%	?	4.1%	-3.3%
COc1cc(Cl)c(NS(=O)(=O)c2ccc3c(c2)CC(C)N3C(=O)C2CCC2)c(OC)c1 (configuration not stated)	-1.9%	?	18.9%	-9.3%	11.9µM*
CC1CCCN(c2ncnc3c2cnn3-c2ccc(F)cc2)C1 (configuration not stated)	10.6%	10.9%	2.82µM*	?	3.0%
COc1ccc(-n2cc(-c3ccc4c(c3)OCO4)n(CC(=O)Nc3cc(Cl)ccc3C)c2=O)cc1	-12.7%	?	15.8µM*	10µM*	?
CCN(CC)C(=O)Cn1c(=O)n(CCCCCC(=O)NCc2ccccc2)c(=O)c2sccc21	0.5%	-19.4%	7.3%	-6.9%	-8.6%
CCOC(=O)C1CCN(C(c2ccc(SC)cc2)c2c(O)cc(C)n(Cc3ccco3)c2=O)CC1 (configuration not stated)	0.0%	?	2.4%	-4.8%	-70.4%
COc1ccc(S(=O)(=O)NCC(c2cccs2)S(=O)(=O)c2ccccc2)cc1OC (configuration not stated)	-0.6%	?	1.5%	8.6%	?
CCOc1ccc(Nc2nc(-c3cccc(Cl)c3)c3c(n2)-c2ccccc2OC3)cc1	2.33µM*	1.0%	?	?	-3.6%
Cc1nnc(NCc2ccc(Cl)cc2)c2c1nnn2Cc1ccc(F)cc1	-1.9%	-0.5%	-0.7%	-6.4%	-19.5%
Nc1cccc(-c2nc3ccccc3[nH]2)c1	.	.	-18.5%	-21.1%	.
O=S(=O)(NCC(c1cccs1)S(=O)(=O)c1ccccc1)c1ccc(F)cc1 (configuration not stated)	-2.0%	20µM*	3.5%	23.0%	?
CC(C)(C)c1ccc(C(=O)Nc2ccc(C(=O)OCc3cc(=O)n4ccsc4n3)cc2)cc1	13.3%	?	?	2µM*	?
CC(C)c1ccc(NS(=O)(=O)c2ccc3nc(-c4ccccc4)[nH]c3c2)cc1	-1.3%	-25.9%	?	20µM*	?
COc1ccccc1Nc1nn2c(=O)c3ccc(C(=O)NCc4ccc(F)cc4)cc3nc2s1	-10.1%	14.1µM*	-12.1%	3.98µM*	4.59µM*
SMILES	mTORC1 inh	S16 viability	p53null 32C kill	p53null 39C kill	PMP22 txn prim
COc1ccc(OCC2c3cc(OC)c(OC)cc3CCN2C(=O)COc2ccc(Cl)cc2Cl)cc1 (configuration not stated)	14.7%	1.7%	-0.8%	-15.1%	-7.3%
COc1ccccc1C(=O)Nc1cccc(C(=O)OCc2cc(=O)n3nc(C4CC4)sc3n2)c1	0.0%	4.8%	-3.1%	7.6%	5.6%
Cc1ccc(C(=O)Nc2ccc(C(=O)OCc3cc(=O)n4ccsc4n3)cc2)cc1	0.0%	7.5%	-0.8%	-0.6%	-2.9%
Cc1ccc(OCC(=O)Nc2ccc(S(=O)(=O)Nc3ncccn3)cc2)c(C(C)(C)C)c1	12.3%	-14.9%	5.8%	1.1%	-19.9%
CCCCS(=O)(=O)c1oc(-c2ccc(F)cc2)nc1S(=O)(=O)c1ccc(C)cc1	4.14µM*	?	15.8µM*	?	8.43µM*
O=C(CSc1nnc(-c2ccc([N+](=O)[O-])cc2)o1)Nc1ccccc1	-1.0%	0.8%	?	6.31µM*	-5.1%
COC(=O)c1c(NC(=O)c2ccc(S(=O)(=O)N3CCCCC3)cc2)sc2c1CCN(C)C2	4.14µM*	?	-18.4%	-1.1%	?
Cn1c(SCc2ccccc2F)nc2c([nH]c3ccccc32)c1=O	-7.5%	0.6%	-0.9%	-10.4%	-3.3%
CCOc1cccc(CNc2ccc(O)cc2)c1OCc1ccccc1Cl	-9.3%	?	0.4%	?	?
O=S(=O)(NCC(c1cccs1)S(=O)(=O)c1ccccc1)c1ccc(F)c(C(F)(F)F)c1 (configuration not stated)	2.4%	20µM*	0.1%	17.5%	?
COC(=O)c1c(C)oc2ccc(N(C(=O)c3ccncc3)S(=O)(=O)c3ccc(Br)cc3)cc12	?	?	6.6%	?	?
CCN(CC)S(=O)(=O)c1ccc(NC(=O)CCc2c(C)nc3cc(-c4ccc(Cl)cc4)nn3c2C)cc1	11.7µM*	?	-4.1%	-10.1%	7.77µM*
COc1ccc(N2CCN(C(=O)C(C)n3nc(C)c4sc5ccccc5c4c3=O)CC2)cc1 (configuration not stated)	1.31µM*	11.7%	-20.3%	12.6µM*	?
O=C(Nc1nc2c(F)cc(F)cc2s1)c1ccc2c(c1)OCCO2	0.0%	-3.3%	-16.7%	-40.2%	?
CCN1CCN(c2csc3ccc(Br)cc3c2=O)CC1	0.1%	13.6%	-1.4%	-16.7%	?
COc1ccc(C(=O)Nc2ccccc2-c2nc3ccccc3s2)c(OC)c1	-14.7%	6.9%	-7.4%	14.5%	?
Cc1ccc2scc(N3CCCCC3C)c(=O)c2c1 (configuration not stated)	2.2%	2.8%	12.6µM*	15.8µM*	-9.3%
CC(=O)c1cccc(Nc2ncnc3c2cnn3-c2cccc(Cl)c2)c1	12.3%	11.8%	-3.0%	0.8%	?
Cc1cccc(NS(=O)(=O)c2ccc3nc(-c4ccccc4)[nH]c3c2)c1C	1.2%	-13.0%	?	11.2µM*	?

Screening results deposited in PubChem by National Center for Advancing Translational Sciences (NCATS).
